Reference: PubChem BioAssay (NCATS)
Results filed as inconclusive are left out. Where a call stands in place of a potency, no number is given. Activity calls are given as the source filed them. The call rests on the fitted dose curve; in most records, active means well fitted cell-killing curve with a large enough effect; inconclusive means small, poorly fitted or top-dose-only effect, or effect the other way; inactive means no such curve, though single readings can be large or run the other way.

Assay: qHTS assay to identify small molecule inhibitors of chordoma cells - UCH-1 (AID 1259355); further: nearly all actives have a fitted effect of over 55% in size
Settings: UCH-1 chordoma viability, CellTiter-Glo, 48 h, combination, with auranofin plus four topoisomerase inhibitors; series mostly up to 46.1 µM
Description: NIH Chemical Genomics Center [NCGC]
Chordoma is a rare and slow growing tumor that can occur anywhere along the spine, from the base of the skull to the tailbone. Current treatment options for chordoma is surgery and radiation therapy for those who are not candidates for surgery. But chordomas tend to return in the same location or surrounding areas of the original tumor after surgery and/or radiation. Chemotherapy can slow down the progression of the tumor. As chordoma is slow growing, the general cytotoxic agents that kill fast growing cells are ineffective, and some patients have been reported to respond to molecularly targeted drugs.
NCATS Pharmaceutical Collection (NPC) containing approximately 3000 clinically approved and investigational drugs were used to screen at 15 concentrations in a chordoma cell lines, UCH-1, to identify small molecule compounds that can inhibit chordoma cell growth.
NCGC Assay Protocol Summary:
Human chordoma cell line UCH-1 was dispensed at 800 per well in 4uL of culture medium into white solid bottom 1536-well plates (Corning Life Sciences, Corning, NY) using a Multidrop Combi (Thermo Scientific, Waltham, MA) dispenser. The assay plates were incubated at 37 C and 5% CO2 for an overnight, and then 23nL of compounds dissolved in DMSO and positive control were transferred using a Pintool station (Wako, San Diego, CA). Compound treatment was followed by the addition of 1uL of the combination compounds (1uM Auranofin, 500nM each of Camptothecin, Doxorubicin, Rubitecan, and Topotecan) and assay medium to each well of the assay plates using Flying Reagent Dispenser (FRD, Aurora Discovery, San Diego, CA). The assay plates were incubated at 37 C and 5% CO2 for 48hr. Then 5uL of CellTiter-Glo reagent (Promega Corporation, Madison, WI) was added to each well of the assay plates using FRD. After 30min incubation at room temperature, the luminescence signal was quantified using a ViewLux plate reader (PerkinElmer, Shelton, CT).

SMILES | Potency
C=C(C)C1CC=C(C)CC1 (stereo not given) | inactive
O=C1NCCN1c1ncc([N+](=O)[O-])s1 | inactive
C[C@H](CCC(=O)O)[C@H]1CC[C@H]2[C@@H]3[C@H](O)C[C@@H]4C[C@H](O)CC[C@]4(C)[C@H]3C[C@H](O)[C@]12C | inactive
CCN1C(=O)NC(c2ccccc2)C1=O (stereo not given) | inactive
CN[C@H](CC(C)C)C(=O)N[C@H]1C(=O)N[C@@H](CC(N)=O)C(=O)N[C@H]2C(=O)N[C@H]3C(=O)N[C@H](C(=O)N[C@@H](C(=O)O)c4cc(O)cc(O)c4-c4cc3ccc4O)[C@H](O)c3ccc(c(Cl)c3)Oc3cc2cc(c3O[C@@H]2O[C@H](CO)[C@@H](O)[C@H](O)[C@H]2O[C@H]2C[C@](C)(N)C(O)[C@H](C)O2)Oc2ccc(cc2Cl)[C@H]1O (stereo not given in full) | inactive
CC1CC(OC(=O)C(O)c2ccccc2)CC(C)(C)C1 (stereo not given) | inactive
OC[C@@H](O)C(O)[C@H](O)CO | inactive
C=CC[N+]1([C@H]2C[C@H]3[C@@H]4CC[C@H]5C[C@H](O)[C@@H](N6CCOCC6)C[C@]5(C)[C@H]4CC[C@]3(C)[C@H]2OC(C)=O)CCCC1 | inactive
NC(=O)[C@H]1O[C@@H](O)[C@H](O)[C@@H](O)[C@@H]1O | inactive
CC1=C(/C=C/C(C)=C/C=C/C(C)=C/C=C/C=C(C)/C=C/C=C(C)/C=C/C2=C(C)C[C@@H](O)CC2(C)C)C(C)(C)C[C@H](O)C1 | inactive
CCCC1C(=O)N2C(N(C)C)=Nc3ccc(C)cc3N2C1=O (stereo not given) | inactive
COC(=O)C(CN)c1c[nH]c2ccc(OC)cc12 (stereo not given) | inactive
C=CCOc1ccc(CC(=O)O)cc1Cl | inactive
CC1C(=O)CC2C3(C)CCC2(C(C)C(=O)O)C(=O)C13 (stereo not given) | inactive
COc1ccc(/C=N/NC(=O)c2ccncc2)c(C(=O)O)c1OC | inactive
CC1=CC(=O)NS(=O)(=O)O1 | inactive
CN1C(=O)OC(C)(C)C1=O | inactive
CC(C)Cc1ccc([C@@H](C)C(=O)NS(C)(=O)=O)cc1 | inactive
Cc1ccc(S(=O)(=O)NCl)cc1 | inactive
COc1ccc(C(=O)/C(Br)=C\C(=O)O)cc1 | inactive

SMILES | Potency
CCCCCCCCCCCCCCCCCC(=O)OCC(C)O (stereo not given) | inactive
NC(=O)Oc1ccc(Cc2ccccc2)cc1 | inactive
O=C(O)c1ccc(NC2OC[C@@H](O)[C@H](O)[C@H]2O)cc1 (stereo not given in full) | inactive
Cn1c(=O)c2c(ncn2CCOC(=O)C(C)(C)Oc2ccc(Cl)cc2)n(C)c1=O | inactive
CC(C)[C@@H]1CC[C@@H](C)C[C@H]1OC(=O)c1ccccc1O | inactive
CC1CC(O)CC(C)(C)C1 (stereo not given) | inactive
O=C(CCCN1CCN2CCCC2C1)c1ccc(F)cc1 (stereo not given) | inactive
CCCCCCCCCc1ccc(OCCOCCO)cc1 | inactive
CCOc1cc(-c2nccc3cc(OC)c(OC)cc23)cc(OCC)c1OCC | inactive
CCCCC[C@H](O)/C=C/[C@@H]1[C@H]2C/C(=C/CCCC(=O)O)O[C@H]2C[C@H]1O | inactive
C[C@@H]1NC(=O)[C@@H](N)CNC(=O)[C@H](C2CCNC(N)=N2)NC(=O)/C(=C/NC(N)=O)NC(=O)[C@H](CNC(=O)C[C@@H](N)CCCN)NC1=O (stereo not given in full) | inactive
CO/N=C(\C(=O)N[C@@H]1C(=O)N2C(C(=O)[O-])=C(C[n+]3ccc(N)n3CCO)CS[C@H]12)c1csc(N)n1 | inactive
CC(CN1c2ccccc2Sc2cccnc21)N(C)C (stereo not given) | inactive
CN(C)C=Nc1c(I)cc(I)c(CCC(=O)O)c1I | inactive
CCCc1ccc(C(=O)O)cc1 | inactive
CCN(CC)CCC(=O)N1c2ccccc2Sc2ccc(C(F)(F)F)cc21 | inactive
CC1(C)[C@@H]2CC[C@@]1(C)[C@H](OC(=O)CSC#N)C2 | inactive
O=C(O)C1=C(CSc2nnnn2CS(=O)(=O)O)CS[C@@H]2[C@H](NC(=O)[C@H](O)c3ccccc3)C(=O)N12 | inactive
Cc1cc(=O)c(C(=O)N[C@@H](C(=O)N[C@@H]2C(=O)N3C(C(=O)O)=C(CSc4nnnn4C)CS[C@H]23)c2ccc(O)cc2)c[nH]1 | inactive
CO/N=C(\C(=O)N[C@@H]1C(=O)N2C(C(=O)O)=C(CSC(=O)c3ccco3)CS[C@H]12)c1csc(N)n1 | inactive
